The target of test [1] is T1, Protein deacetylase HDAC6 (Homo sapiens) (UniProt Q9UBN7).
T1 sequence (whole entry): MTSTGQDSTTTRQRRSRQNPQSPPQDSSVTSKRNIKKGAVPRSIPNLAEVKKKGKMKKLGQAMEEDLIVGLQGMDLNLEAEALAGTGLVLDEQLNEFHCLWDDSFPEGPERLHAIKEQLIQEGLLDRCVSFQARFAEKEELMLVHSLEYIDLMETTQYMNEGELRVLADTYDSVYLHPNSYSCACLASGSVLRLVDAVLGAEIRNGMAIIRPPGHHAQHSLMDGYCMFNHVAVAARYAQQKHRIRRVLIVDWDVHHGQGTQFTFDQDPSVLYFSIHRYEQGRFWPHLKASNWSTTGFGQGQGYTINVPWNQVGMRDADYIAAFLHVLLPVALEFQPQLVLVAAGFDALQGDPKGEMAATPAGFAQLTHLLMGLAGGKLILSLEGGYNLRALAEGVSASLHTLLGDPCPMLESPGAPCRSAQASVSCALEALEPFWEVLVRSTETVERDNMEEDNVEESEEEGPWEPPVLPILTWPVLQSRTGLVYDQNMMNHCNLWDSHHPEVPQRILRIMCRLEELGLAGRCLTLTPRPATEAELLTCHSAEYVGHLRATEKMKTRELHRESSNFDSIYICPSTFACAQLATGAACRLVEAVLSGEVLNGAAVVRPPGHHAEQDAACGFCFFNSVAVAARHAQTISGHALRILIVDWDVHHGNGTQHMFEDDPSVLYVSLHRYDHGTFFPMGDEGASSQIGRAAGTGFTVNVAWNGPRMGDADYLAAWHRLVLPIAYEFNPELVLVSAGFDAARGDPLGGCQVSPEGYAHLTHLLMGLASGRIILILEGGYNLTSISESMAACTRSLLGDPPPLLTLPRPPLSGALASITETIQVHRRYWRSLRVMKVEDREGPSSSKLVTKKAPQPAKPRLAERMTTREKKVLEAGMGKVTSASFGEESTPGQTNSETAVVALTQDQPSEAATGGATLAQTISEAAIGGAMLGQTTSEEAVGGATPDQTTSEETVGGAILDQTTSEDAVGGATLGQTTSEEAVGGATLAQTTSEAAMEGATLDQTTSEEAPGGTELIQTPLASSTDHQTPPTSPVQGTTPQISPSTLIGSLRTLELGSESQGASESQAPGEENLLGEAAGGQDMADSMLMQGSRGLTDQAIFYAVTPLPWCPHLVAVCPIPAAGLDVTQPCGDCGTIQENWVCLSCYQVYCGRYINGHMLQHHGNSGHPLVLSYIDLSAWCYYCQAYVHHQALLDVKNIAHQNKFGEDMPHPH
To be noted: at 10 µM.

Test [2] addresses Protein deacetylase HDAC6 (Homo sapiens) (UniProt Q9UBN7). To be noted: at 10 µM. This is another data set of the same source.

Out of some 5,600 compounds screened, about 390 (7%) showed an effect of 50% or more. This is one part of a sample in which strong results are shown more often than they occur.

The text below walks through data of ChEMBL document CHEMBL4808148, “HDAC6 screening dataset using tau-based substrate in an enzymatic assay yields selective inhibitors and activators” (2021).

What is called inhibition is the change of the read-out against control, counted positive when it falls. In the case of `CS(=O)(=O)c1ccc([C@@H](CC2CCCC2)C(=O)Nc2nccs2)cc1`, in test [1], the inhibition came to -9.75%. On the same count and under the same terms, next, `CCCc1cc(C)[nH]c(=O)c1CNC(=O)c1cc(-c2ccc(N3CCN(C(C)C)CC3)nc2)cc2c1cnn2C(C)C`: 8.48%; `Cc1ccc(C(=O)Nc2cccc(C(F)(F)F)c2)cc1Nc1nc(-c2cccnc2)nc2c1cnn2C`: 17.5%; `Nc1ccc(S(=O)(=O)O)cc1`: 9.02%. Consider `CSc1ccc(OCc2ncc([N+](=O)[O-])n2C)cc1`, for which, in test [1], the inhibition amounted to 57.1%. Still for that read-out and setting: with `c1ccc2[nH]c(-c3cscn3)nc2c1` the figure was 97.3%; with `Nc1ncnc2[nH]nc(Nc3ccc(F)cc3)c12`, 17.6%; with `N[C@@H](C(=O)O)c1ccc(O)c(C(=O)O)c1`, 1.46%. Turning to `CC(C)c1cc(-c2n[nH]c(=O)n2-c2ccc3c(ccn3C)c2)c(O)cc1O`, in test [1], the inhibition was found to be 29.4%. In the case of `CN(C)CCCN1c2ccccc2CCc2ccc(Cl)cc21`, the inhibition in test [1] came to 7.48%. The same measure, in the same setting: with `O=c1cc(N2CCOCC2)oc2c(-c3cccc4c3sc3ccccc34)cccc12` the figure was -7.08%; with `COc1ccc2c(C)nc(Nc3nc(C)c(C)c(O)n3)nc2c1`, 20.5%; with `COc1cc(N)c(Cl)cc1C(=O)OCCN1CCCCC1`, 6.86%. On the same count and under the same terms, with `CN(C)c1ccc(C(=C2C=CC(=[N+](C)C)C=C2)c2ccc(N(C)C)cc2)cc1` the figure was 79.1%; with `Oc1nc(O)c2cn[nH]c2n1`, 9.68%.

As for `CC[C@H](CO)Nc1nc(NCc2ccc(-c3ccccn3)cc2)c2ncn(C(C)C)c2n1`, the inhibition in test [1] amounted to 22.9%. The same measure, in the same setting: next, `C[C@@H]([C@H](C)O)[C@H](N)C(=O)O`: -7.36%. As to `COc1ccc2cc3[n+](cc2c1OC)CCc1cc2c(cc1-3)OCO2`, in test [1], the inhibition amounted to -6.81%.

With `CN1CCN(c2ccc(-c3cccc(CN4CCOCC4)c3)cc2NC(=O)c2c[nH]c(=O)cc2C(F)(F)F)CC1`, in test [1], the inhibition is 19.4%. As to `Nc1cccc(-c2cc3c(Oc4cccc(O)c4)ncnc3[nH]2)c1`, in test [1], the inhibition was found to be 55.1%. Still for that read-out and setting: next, `CCCCCCCCCCCCCCC[C@@H](O)[C@@H](N)CO`: 26%. For the compound Sodium stibogluconate, CHEMBL2079699, the inhibition in test [2] was 0.83%. In the case of `c1cn2cc(-c3ccc4cn[nH]c4c3)nc(Nc3ccc(N4CCOCC4)cc3)c2n1`, the inhibition in test [1] was found to be 20.2%. On the same count and under the same terms, next, `Clc1ccc2c(c1)N=C(N1CCNCC1)c1ccccc1N2`: 0.45%; `O=C(Nc1ccc(C(=O)O)c(O)c1)c1ccccc1`: 68.6%; `CCCCCC(O)c1cccc(OCc2ccc3ccccc3n2)c1` (centres undefined): 70.6%. Same read-out and setting: with `O=C(O)[C@H]1C[C@@H](CP(=O)(O)O)CCN1` the figure was 7.25%; with `N[C@@]1(C(=O)O)CS(=O)(=O)[C@H]2[C@H](C(=O)O)[C@H]21`, 9.11%; with `Clc1ccc2c(NCCNc3ccnc4cc(Cl)ccc34)ccnc2c1`, 14.9%.
